The panel holds about 83,000 compounds, 20% with a hit somewhere; the sample as a whole holds those more often.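 Each cell line was grown in a 96-well plate and treated with one concentration of compound for 48 hours. Values below 10 were considered active.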 A number with no mark means an inactive call. Activity calls are given as the source filed them.

Test systems include NCI-H23 lung; NCI-H226 lung; NCI-H322M lung; HOP-62 NSCLC; NCI-H460 lung; HOP-92 NSCLC; NCI-H522 lung; A549/ATCC NSCLC; 786-0 renal; COLO 205 colon; DU-145 prostate; K-562 leukemia; MALME-3M melanoma; MDA-MB-231 breast; RXF 393 renal; SF-268 CNS; SF-295 CNS; SF-539 CNS; UACC-257 melanoma; M14 melanoma.
Common to all, as to assay: NCI-60 one-dose screen, 48 h (100 = growth as untreated, 0 = no growth, -100 = all killed)
Common to all, as to settings: 10 µM unless noted

As for `Nc1cc(C(F)(F)F)c(-c2cc(N3CCOCC3)nc(N3CCOCC3)n2)cn1`, the growth in the experiment on NCI-H23 lung was -11.8% (active); in the experiment on NCI-H226 lung, -10.6% (active); in the experiment with NCI-H322M lung it was -18.3% (active); in the experiment on HOP-62 NSCLC, -40.8% (active); in the experiment with NCI-H460 lung it was -12.9% (active); in the experiment with HOP-92 NSCLC, -42.2% (active). The growth with NCI-H522 lung is -51.7% (active); with A549/ATCC NSCLC, -44.8% (active); with 786-0 renal, -9.19% (active); in the experiment with COLO 205 colon it was -61.3% (active); in the experiment on DU-145 prostate, 3.11% (active); with K-562 leukemia, 0.801% (active). The growth in the experiment with MALME-3M melanoma was -60.8% (active); in the experiment with MDA-MB-231 breast, -1.72% (active); in the experiment on RXF 393 renal, -39.7% (active); in the experiment on SF-268 CNS, 6.65% (active); with SF-295 CNS, -46.8% (active); with SF-539 CNS, -57% (active). Besides, the results for the growth in the experiment with UACC-257 melanoma and in the experiment with M14 melanoma were -49.5% (active) and -62.1% (active), respectively.
Turning to `CNC(=O)c1cnc(C)nc1-c1cc(C(C)(C)C)c(O)c(C(C)(C)C)c1`, the growth in the experiment on NCI-H23 lung is 103%; with NCI-H226 lung it was 98.2%; in the experiment with NCI-H322M lung it was 104%; in the experiment with HOP-62 NSCLC it was 99.9%; in the experiment with NCI-H460 lung, 108%; in the experiment on HOP-92 NSCLC it was 74%. In addition, the growth in the experiment with NCI-H522 lung is 83.2%; in the experiment with A549/ATCC NSCLC, 95.9%; with 786-0 renal, 88.9%; with COLO 205 colon, 105%; with DU-145 prostate it was 99.8%; in the experiment with K-562 leukemia it was 90.4%. For the same compound, the growth was 87.5% in the experiment with MALME-3M melanoma; 87.5% in the experiment with MDA-MB-231 breast; 111% with RXF 393 renal; 98% in the experiment on SF-268 CNS; 88.5% in the experiment with SF-295 CNS; 91.9% with SF-539 CNS. In addition, the growth is 100% with UACC-257 melanoma and 94.1% with M14 melanoma.
With `COc1cc2c(c(OC)c1)C1c3ccccc3NC(=O)N1CC2` (stereo not given), the growth was 24% in the experiment with NCI-H23 lung; 51.5% in the experiment with NCI-H226 lung; 34.9% in the experiment on NCI-H322M lung; 51.6% in the experiment with HOP-62 NSCLC; 11.3% in the experiment with NCI-H460 lung; 28.7% in the experiment on HOP-92 NSCLC. Also, the growth was 39.6% in the experiment on NCI-H522 lung; 22.7% in the experiment on A549/ATCC NSCLC; 41.4% in the experiment with 786-0 renal; 16.1% in the experiment with COLO 205 colon; 13.2% in the experiment with DU-145 prostate; 12.5% in the experiment with K-562 leukemia. Besides, the growth in the experiment with MALME-3M melanoma is 28.5%; with MDA-MB-231 breast it was 32.2%; with RXF 393 renal it was 9.03% (active); in the experiment on SF-268 CNS, 48.2%; in the experiment on SF-295 CNS, 13.2%; in the experiment on SF-539 CNS, -9.57% (active). For the same compound, the growth with UACC-257 melanoma was 56.4%; in the experiment on M14 melanoma, -18.6% (active).
For `CN1CCC(COc2cnc(-c3cccc(Cn4nc(-c5cccc(C#N)c5)ccc4=O)c3)nc2)CC1`, the growth is 62.5% in the experiment on NCI-H23 lung; 92.2% with NCI-H226 lung; 88.7% with NCI-H322M lung; 45.7% with HOP-62 NSCLC; 52.4% in the experiment on NCI-H460 lung; 72.2% in the experiment on HOP-92 NSCLC. Moreover, the growth in the experiment on NCI-H522 lung is 25.5%; in the experiment with A549/ATCC NSCLC, 48.1%; in the experiment on 786-0 renal, 61.9%; with COLO 205 colon, -60.3% (active); in the experiment with DU-145 prostate it was 77.8%; in the experiment with K-562 leukemia, 3.04% (active). Besides, the growth with MALME-3M melanoma was 48.4%; with MDA-MB-231 breast, 57.3%; with RXF 393 renal, 87.7%; with SF-268 CNS, 67.2%; in the experiment with SF-295 CNS, 54.5%; in the experiment on SF-539 CNS it was 33.5%. Further, the growth is -27.5% (active) in the experiment on UACC-257 melanoma and 39% with M14 melanoma.
Consider `Clc1ccc(C(Cn2ccnc2)OCc2ccsc2Cl)c(Cl)c1` (stereo not given), for which the growth in the experiment on NCI-H23 lung is 37.9%; in the experiment with NCI-H226 lung it was 63%; in the experiment on NCI-H322M lung it was 88.2%; with HOP-62 NSCLC, 73.6%; in the experiment on NCI-H460 lung, 57.7%; in the experiment with HOP-92 NSCLC, 28.7%. Besides, the growth with NCI-H522 lung was 35.1%; in the experiment with A549/ATCC NSCLC it was 56.1%; in the experiment on 786-0 renal, 55.6%; with COLO 205 colon it was 62.9%; with DU-145 prostate, 90.3%; in the experiment on K-562 leukemia, 16%. Also, the growth in the experiment on MALME-3M melanoma was 65.8%; in the experiment on MDA-MB-231 breast, 70.9%; with RXF 393 renal, 27.8%; in the experiment on SF-268 CNS, 67.5%; with SF-295 CNS, 37.6%; in the experiment on SF-539 CNS it was 72.5%. Moreover, the growth is 59.7% in the experiment with UACC-257 melanoma and 41.4% in the experiment with M14 melanoma.
Take `Cc1cn(-c2cc(NC(=O)c3ccc(C)c(Nc4nccc(-c5cccnc5)n4)c3)cc(C(F)(F)F)c2)cn1`: the growth was 49.2% with NCI-H23 lung; 67.1% with NCI-H226 lung; 69.3% with NCI-H322M lung; 47.5% in the experiment with HOP-62 NSCLC; 63.7% in the experiment on NCI-H460 lung; 70.7% in the experiment on HOP-92 NSCLC. Also, the growth with NCI-H522 lung was 41.5%; in the experiment with A549/ATCC NSCLC, 45.5%; in the experiment with 786-0 renal it was 71.4%; in the experiment with COLO 205 colon it was 19.8%; with DU-145 prostate, 46%; in the experiment with K-562 leukemia it was -11.1% (active). Also, the growth with MALME-3M melanoma is -15% (active); in the experiment on MDA-MB-231 breast, 40%; in the experiment with RXF 393 renal it was -4.7% (active); in the experiment with SF-268 CNS it was 55.8%; with SF-295 CNS it was 42.9%; with SF-539 CNS it was 82.4%. Moreover, the growth in the experiment on UACC-257 melanoma was 34.5%; in the experiment with M14 melanoma it was 8.64% (active).
On to `CNC(=O)c1cc(Oc2cccc3nc(Nc4ccc(Oc5ccccc5)cc4)ccc23)ccn1`, for which the growth in the experiment with NCI-H23 lung is 78%; in the experiment on NCI-H226 lung it was 66%; with NCI-H322M lung it was 99.9%; in the experiment with HOP-62 NSCLC it was 92%; with NCI-H460 lung it was 61.9%; in the experiment with HOP-92 NSCLC it was 71.2%. Also, the growth with NCI-H522 lung was 62.7%; in the experiment on A549/ATCC NSCLC, 58.3%; in the experiment on 786-0 renal, 72.5%; with COLO 205 colon it was 46%; in the experiment on DU-145 prostate, 83.4%; with K-562 leukemia, 41%. The growth is 78.2% in the experiment with MALME-3M melanoma; 71.6% in the experiment on MDA-MB-231 breast; 91.3% with RXF 393 renal; 75.4% in the experiment on SF-268 CNS; 60.2% in the experiment with SF-295 CNS; 90.8% with SF-539 CNS. The growth in the experiment on UACC-257 melanoma was 77.2%; in the experiment with M14 melanoma it was 68.6%.
On to `Cn1ncc(Cl)c1-c1cc(C(=O)N[C@H](CN)Cc2cccc(F)c2)sc1Cl`, for which the growth in the experiment on NCI-H23 lung is 33.4%; in the experiment with NCI-H226 lung it was 34.5%; in the experiment on NCI-H322M lung, 28.6%; with HOP-62 NSCLC, 25.4%; with NCI-H460 lung it was 8.53% (active); in the experiment on HOP-92 NSCLC it was -27.5% (active). Further, the growth is 6.11% (active) in the experiment on NCI-H522 lung; 18.4% in the experiment on A549/ATCC NSCLC; -14.3% (active) in the experiment on 786-0 renal; -73.9% (active) in the experiment with COLO 205 colon; 44.4% in the experiment on DU-145 prostate; -21.1% (active) with K-562 leukemia. Besides, the growth with MALME-3M melanoma is -73.8% (active); in the experiment with MDA-MB-231 breast it was -9.49% (active); in the experiment on RXF 393 renal it was -36.5% (active); in the experiment on SF-268 CNS, 27%; with SF-295 CNS it was -12.5% (active); with SF-539 CNS, -31.5% (active). The values for the growth with UACC-257 melanoma and in the experiment on M14 melanoma were -87.7% (active) and -54.8% (active), respectively.

(Values after PubChem BioAssay (NCI).)
